Screening results deposited in PubChem by National Center for Advancing Translational Sciences (NCATS).
HCV inhibitor = HCV inhibition | AID 651820 | Potency, µM (titrated, usually from 41.8 µM), for inactives: at the highest dose activity change, negative = inhibition, most hits filed as inhibitors | Huh7.5.1 HCVcc-Cre infection, luciferase reporter, 44 h | actives 3.4% (n = 340,000); active = well fitted inhibition curve with a large enough effect; inconclusive = small, poorly fitted or top-dose-only effect, or another doubt; inactive = no such curve, though single readings can be large or run the other way; also: potency is read from the fitted curve at half-maximal effect; % is scaled to controls: 0 for no effect and ±100 for the full control effect
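Seed cells (1,000/well) for 4 h; treat with compound and infect with HCVcc-Cre, moi about 0.5. Incubate 44 h, then detect luciferase activity.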
MARV entry inh = Marburg virus entry inhibition | Marburg virus pseudotyped entry inhibition, cell reporter | actives 1.8% (n = 300,000) | Potency, µM (doses to about 37.8 µM), for inactives: at the highest dose activity change, negative = inhibition, usual class: inhibitors; calls by dose curve; tested in HEK293 cells; also: potency is read from the fitted curve at half-maximal effect; % is scaled to controls: 0 for no effect and ±100 for the full control effect
SARS PLP yeast = SARS-CoV PLP inhibition in yeast; S. cerevisiae expressing SARS-CoV PLpro, growth rescue; Potency, µM (top dose mostly 32.9 µM), without a hit: top-dose activity, positive = growth rescue, usual class: activators; actives 0.19% (n = 330,000); AID 485353; calls by dose curve; also: potency is read from the fitted curve at half-maximal effect; 0% is about no effect; nearly all actives have a fitted effect of over 55% in size
LASV entry inh = blocks Lassa virus binding to or entry into cells; Lassa virus pseudotype entry inhibition, cell reporter; Potency, µM (top dose mostly 37.9 µM), inactives show at the highest dose activity change, negative = inhibition, hits mostly inhibitors; actives 1.2% (n = 300,000); AID 540256; calls by dose curve; tested in HEK293 cells; also: potency is read from the fitted curve at half-maximal effect; % is scaled to controls: 0 for no effect and ±100 for the full control effect; nearly all actives have a fitted effect of over 50% in size
HCMV inh = blocks human cytomegalovirus replication; HFF cells, HCMV-luciferase reporter, 72 h; stronger effect = lower value; activity change, negative = inhibition, % at 57.5 µM; actives 4.5% (n = 410,000); in the data active = activity change below about -60%; inconclusive = no clear call, values can overlap the other calls; inactive = above about -39%; also: % is scaled to controls: 0 for no effect and ±100 for the full control effect
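HFF cells seeded 16 h at 37C, treated with compounds, infected with luciferase-reporter HCMV at MOI 1 PFU/cell; luciferase read at 72 h post infection, normalized to buffer-only and Salinomycin controls.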
FMDV inh = foot and mouth disease virus antiviral activity | Potency, µM (titrated, usually from 57.9 µM), for inactives: at the highest dose activity change, negative = inhibition, usual class: inhibitors | actives 1.2% (n = 410,000) | FMDV antiviral cell-based qHTS; calls by dose curve; tested in HEK293T cells; also: read-out not given here; potency is read from the fitted curve at half-maximal effect; % is scaled to controls: 0 for no effect and ±100 for the full control effect; nearly all actives have a fitted effect of over 45% in size
* hit, by the source's call; u = inconclusive; x = no result given; ! = repeats disagree; [ ] = remark or other dose. The list is not random: actives were taken first. Their share in the collection is about 8%.

SMILES | HCV inhibitor | MARV entry inh | SARS PLP yeast | LASV entry inh | HCMV inh | FMDV inh
O=C(NCC(c1ccco1)N1CCc2ccccc21)c1cccc([N+](=O)[O-])c1 (centres undefined) | -22% | u | -21% | 5.6µM* | -4 | -27%
Cc1nn2c(CN(C(=O)COc3ccccc3)c3ccccc3)nnc2c2ccccc12 | 15% | -5% | -5% | 4% | -68* | -9%
COc1ccc(C(C)=NOC(=O)c2c(-c3ccccc3Cl)noc2C)cc1CN1CCOCC1 | x | x | x | x | -60* | u
CNC(=O)CSc1nnc(SCCC(=O)O)s1 | 7% | u | -12% | 4% | u | 7%
CCN(CC)C(C)C(=O)Nc1c2c(cc3c1CCC3)CCC2 (centres undefined) | -26% | 15µM* | -20% | -13% | -21 | -18%
CCCCc1nc2c(c3c1C[C@H](C)OC3)CN(C(=O)c1ccco1)CC2 | x | 3%[14.2 µM] | x | x | x | x
O=C(c1ccccc1C(=O)N1CCN(c2ccc(F)cc2)CC1)N1CCN(c2ccc(F)cc2)CC1 | -4% | u | u | u | -24 | 22µM*
Cn1c(O)c(/C=C2\N=c3ccccc3=C2CCNC(=S)NC2CC2)c(=O)n(C)c1=O | 7% | 7%[46.1 µM] | -2% | -9%[46.1 µM] | 16 | 13µM*
O=C1NC(=O)N(c2ccccc2)C(=O)/C1=C/c1ccoc1 | 3% | 8%[46.1 µM] | 3% | 9%[46.1 µM] | 11 | u
COc1ccc(C2C(=O)N(C3CCCCCC3)CC(=O)N2CCC2=CCCCC2)cc1 (centres undefined) | x | x | x | -3%[46.1 µM] | -3 | -28%
Cn1cccc1/C=C1\SC(=Nc2ccccc2)NC1=O | 7.9µM* | x | -1% | x | 2 | 60%
O=C(Nc1ccc2c(c1)OCCO2)c1c(Cl)cccc1Cl | x | x | x | x | -85* | 24%
Cc1cc(C)cc(C(=O)NCCn2cc(C(=O)N3CCSCC3)nn2)c1 | x | x | x | x | x | -2%
COc1ccc(CCC(=O)NCc2ccc3c(c2)CCN3C(=O)c2ccc(C)cc2)cc1 | x | x | x | -7%[46.1 µM] | 11 | 12%
C=CCc1cccc(C=NNC(=O)CN2CCN(Cc3ccccc3)CC2)c1O | x | u | x | 12µM* | x | x
O=C(NC(c1ccc(F)cc1)c1ccc2ccccc2n1)C1CCN(Cc2ccc(Oc3ccccc3)cc2)CC1 (centres undefined) | x | x | x | x | 22 | -14%
CCOC(=O)N1CCN(C(=O)c2c(C)nn(-c3cccc(C)c3)c2-n2cccc2)CC1 | x | x | x | -7%[46.1 µM] | 0 | -24%
Cc1ccccc1OCCn1cnc2c(N)ncnc21 | 13% | 11% | 26% | 30% | -12 | 6%
CN(C)c1cccc(C(=O)Nc2ccc3nc4n(c(=O)c3c2)CCCCC4)c1 | u | x | -5% | x | 3 | 0%
Cc1nc([N+](=O)[O-])c(Br)n1CC(=O)c1ccccc1 | u | u | -10% | -27% | 2 | u
O=C(c1cccc(S(=O)(=O)N2CCCC2)c1)c1cccc(S(=O)(=O)N2CCCC2)c1 | u | u | -6% | u | -74* | u
N#C[C@@H](c1ccccc1)C1CCN(S(=O)(=O)CCCCl)CC1 | x | x | x | x | -3 | x
COc1ccc(OC)c(NC(=O)Cn2cc(C#N)c3cc(Br)ccc32)c1 | u | -26% | -5% | -11% | -66* | u
CCN(C(=O)Cn1cc(C(=O)c2ccc(F)cc2)c(=O)c2ccc(C)nc21)c1cccc(C)c1 | x | x | x | -6%[46.1 µM] | -33 | -16%
O=S(=O)(Nc1ccc2cn[nH]c2c1)c1ccc(Cl)s1 | 8% | -10%[46.1 µM] | 2% | -1% | 20 | 26%
SMILES | HCV inhibitor | MARV entry inh | SARS PLP yeast | LASV entry inh | HCMV inh | FMDV inh
CCC/C=C(\CCC)C(NC(=O)c1ccc(C(=O)OC)cc1)c1ccc(C(=O)OC)cc1 (centres undefined) | 20% | x | x | x | 0 | -16%
CC(Sc1n[nH]c(N)n1)C(=O)NC1CCCCC1C (centres undefined) | 20% | x | -2% | x | -21 | -16%
COc1ccc(C#Cc2c(-c3ccccc3)n(-c3ccccc3)c3ccc(CO)cc23)cc1 | u | x | -5% | x | 34 | -23%
O=C(Nc1nnc2n1CCS2)c1ccccc1 | x | x | x | 7%[46.1 µM] | -68* | 23%
Cc1ccccc1NC(=S)N=Nc1c(O)n(C)c2ccc(S(=O)(=O)N3CCOCC3)cc12 | u | u | 4% | u | u | u
COc1cc(Cl)c(C)cc1NC(=O)Cc1cccs1 | 3.5µM* | -12% | -12% | 4% | -19 | 12%
COc1cccc(C(=O)Nc2ccc(N3CCN(Cc4ccccc4)CC3)cc2)c1 | u | u | 11% | 2% | u | u
COc1ccc(C)cc1NC(=O)CSc1nc(=O)n(Cc2ccncc2)c2c1CCC2 | x | x | x | 5%[46.1 µM] | -103* | 0%
COc1cc(C(=O)Nc2ccc3ccccc3c2)cc(OC)c1OC | u | 1.4µM* | -9% | -11%[46.1 µM] | 47 | 20%
Cc1ccc(N2CC(NC(=O)C3CCCC3)CC2=O)cc1C (centres undefined) | x | x | x | -8%[46.1 µM] | -11 | -10%
Cc1ccc(S(=O)(=O)N2CCCc3cc(NC(=O)c4c(F)cccc4F)ccc32)cc1 | 10µM* | x | 1% | -30%[46.1 µM] | -69*! | -8%
COCCn1c(SCCCC(=O)c2ccc(Br)cc2)nnc1-c1ccncc1 | 7.9µM* | u | -8% | u | -71* | u
COC(=O)c1ccccc1Sc1ncnc2onc(C)c12 | u | u | 0% | -10% | -23 | 28µM*
Cn1c(SCCCC(=O)c2ccc(F)cc2)nnc1-c1ccncc1 | -23% | 3% | 3% | 7% | -33 | u
Cn1ncc2c(NCc3ccc(F)cc3)ncnc21 | x | x | x | 9%[46.1 µM] | 0 | -9%
CCOc1ccc2oc(=O)cc(CN3CCN(C(=O)c4ccc(Cl)cc4)CC3)c2c1 | x | 6%[46.1 µM] | x | 10%[46.1 µM] | -67* | -21%
NS(=O)(=O)c1ccc(CCNC(=O)CN2C(=O)COc3ccc(S(=O)(=O)N4CCCC4)cc32)cc1 | 1% | x | x | x | -28 | 3%
Cc1ccc2oc(C(=O)Nc3c(C(=O)Nc4cccc(Cl)c4)oc4ccccc34)cc(=O)c2c1 | x | -1%[46.1 µM] | x | 1%[46.1 µM] | -22 | -4%
COc1cc(NC(=O)C2=C(C)OCCS2)c(Cl)cc1C(=O)NCCN(C)C | u | 10µM* | -1% | -39%[46.1 µM] | -32 | -11%
CCc1cccc(CC)c1NC(=S)NCCc1c(C)[nH]c2ccccc12 | u | u | 3% | u | -71* | 16%
CCOC(=O)Cn1c(=N)n(CCOc2ccc(OC)cc2)c2ccccc21 | -3% | u | 20% | -11%[46.1 µM] | 2 | -7%
CCCc1nnc(NC(=O)c2nc(S(=O)(=O)Cc3ccc(C)cc3)ncc2Cl)s1 | u | -2%[46.1 µM] | 1% | u | -107*! | 35µM*
